CYP2C19 activ – human CYP2C19 activators, primary screen, biochemical, luminescence; recombinant CYP2C19, luciferin-H EGE luminescence; active compounds read high; 0 = fully inhibited enzyme, 1 = untreated enzyme; AID 1025, 2008; activation factor at 5 µM; Cytochrome P450 2C19 (Homo sapiens), P33261; 96,000 tested, under 10 active;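 active = activation factor of at least 2 at 5 µM in the primary screen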;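 note: 0 = wells with 2.5 mM tranylcypromine and 1 = vehicle-only wells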
DAT uptake mod – changed hDAT dopamine uptake under cocaine IC80, either direction, primary screen, cocaine antagonist project, cell-based, LLC-PK1 hDAT, [14C]-dopamine uptake, MLSMR; LLC-PK1 hDAT cells, [14C]-dopamine uptake with cocaine IC80; actives deviate in either direction; B-score at 10 µM; hit rate 1.3% among 110,000; AID 449768, 2010;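 active = Z score or B-score, a plate-position-corrected score, falls beyond the plate's 99.7% confidence bounds, in either direction; inactive = both scores lie inside the 99.7% bounds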;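 note: scored against the spread of the other compound wells on the same plate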
CYP2C9 activ – human CYP2C9 activators, primary screen, biochemical, luminescence. Cytochrome P450 2C9 (Homo sapiens), P11712. recombinant CYP2C9, luciferin-H conversion; active compounds read high; factor 1 = untreated enzyme, 0 = blocked. activation factor at 5 µM. hit rate 1.4% among 96,000. AID 1024, 2008;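 active = activation factor of 2 or more for CYP2C9 at a 5 µM dose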;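 note: 0 = sulfaphenazole-blocked wells and 1 = vehicle-only wells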
Target sequence (P11712 whole entry, looked up): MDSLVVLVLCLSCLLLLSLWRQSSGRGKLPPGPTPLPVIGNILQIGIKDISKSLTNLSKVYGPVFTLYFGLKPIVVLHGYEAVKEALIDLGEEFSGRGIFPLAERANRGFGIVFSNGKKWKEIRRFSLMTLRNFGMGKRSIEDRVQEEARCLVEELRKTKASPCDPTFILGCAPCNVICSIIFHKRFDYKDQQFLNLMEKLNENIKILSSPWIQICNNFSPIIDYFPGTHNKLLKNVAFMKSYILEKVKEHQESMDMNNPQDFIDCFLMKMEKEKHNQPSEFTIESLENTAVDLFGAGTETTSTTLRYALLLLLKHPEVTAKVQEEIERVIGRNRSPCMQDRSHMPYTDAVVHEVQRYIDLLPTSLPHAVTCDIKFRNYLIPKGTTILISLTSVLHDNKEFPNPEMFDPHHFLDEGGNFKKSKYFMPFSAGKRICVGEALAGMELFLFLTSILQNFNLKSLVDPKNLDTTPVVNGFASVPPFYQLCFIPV
CYP2C19 inhib – blockers of cytochrome P450 2C19 activity – biochemical, luminescence, ADME assay, primary screen; P33261; CYP2C19 Supersomes, luciferin-H EGE luminescence, 30 min; inhibition, % at 5 µM; hit rate 21% among 96,000; AID 778, 2007;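 active = CYP2C19 inhibition above a set limit at 5 µM in the primary screen, cut at about 50% in these data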;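 note: plate controls were negative control wells for no effect and 2.5 mM tranylcypromine positive control for full effect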
CYP2C9 inhib – blockers of cytochrome P450 2C9 activity – biochemical, luminescence, ADME assay, primary screen | hit rate 20% among 96,000 | P11712 | inhibition, % at 5 µM | CYP2C9 Supersomes, luciferin-H conversion;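 active = blocking of liver enzyme CYP2C9 beyond about 50% at 5 µM, limit read from the data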
D1 allo mod – D1 CRE-luciferase signal change, two-sided – cell-based, HEK293 D1, dopamine EC30, D1 allosteric modulator project, primary screen | B-score at 10 µM | dopamine EC30 potentiation; actives deviate in either direction | hit rate 5.9% among 58,000 | D(1A) dopamine receptor (Homo sapiens), P21728;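 active = luminescence count or its row- and column-corrected plate score outside the 99.7% band of the plate's sample wells, on either side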
* hit, by the source's call; x = no result shown. Sampled rows, rich in hits. Any-hit rate of the full collection: about 28%.

SMILES	CYP2C19 activ	DAT uptake mod	CYP2C9 activ	CYP2C19 inhib	CYP2C9 inhib	D1 allo mod
Cc1ccc(NCc2nnc(SCC(=O)c3ccccc3)n2Cc2ccco2)c(C)c1	0.2	0.54	0.2	84*	81*	-0.56
CCOCCOc1nc2c(c(=O)n(C)c(=O)n2C)n1Cc1ccc(C)cc1	x	-0.11	x	x	x	1.7
Cc1ccc(NCc2nnc(SCC(=O)c3ccccc3)o2)c(C)c1	1	0.42	1	-3	0	0.52
Cc1ccc(S(=O)(=O)N(CC(=O)N/N=C/c2cccc(C)c2)c2cccc3cccnc23)cc1	1.1	-0.13	0.9	-11	11	x
COc1ccccc1CC(=O)N1CCCc2ccccc21	0.3	0.84	2.6*	67*	-157	x
CCOC(=O)C1CCN(C(=O)c2cc3c(-c4ccc(OC)c(OC)c4)nn(C)c3s2)CC1	0.1	0.0094	0.1	92*	95*	4.7
C=CCNC(=O)CCNS(=O)(=O)c1ccc(Br)cc1	0.8	0.45	1.6	20	-59	0.99
C=CCn1c(SCc2cc(=O)n3ccsc3n2)nc2scc(C3CC3)c2c1=O	0.9	2.3	0.6	7	45	9.8*
O=C(CCn1[nH]c(=O)c2ccccc2c1=O)NCCO	1.2	-0.89	1.2	-17	-18	-0.27
COC(=O)c1sccc1NC(=S)N1CCCCC1C (configuration not stated)	0.4	-1.9	0.8	63*	22	x
O=C(CCc1ccccc1)NNC(=S)NC(=O)c1ccc(Cl)cc1	0.8	-0.022	0.6	20	43	x
O=C(O)CCc1nc(-c2ccccc2)no1	1	-0.13	1	-1	1	-0.78
O=C(OC(C(=O)NCc1cccs1)c1ccccc1F)c1ccco1 (configuration not stated)	x	0.94	x	x	x	x
O=C1NC2(NN1c1ccccc1)C1CC3CC(C1)CC2C3 (configuration not stated)	1	-0.58	1.1	-1	-6	x
CCOc1ccccc1-c1nc(-c2ccc(NC(=O)c3ccc(Br)o3)cc2)no1	0.2	-1.2	1.3	77*	-34	x
Cc1c(C=O)c2ccccc2n1CC(=O)N1CCc2ccccc2C1	x	-0.22	x	x	x	x
CCOC(=O)C(Cc1c[nH]c2ccccc12)NC(=O)CNC(C)=O (configuration not stated)	1	-1.3	0.9	2	5	-1.3
O=c1[nH]c(SCc2nc3c(cnn3-c3ccccc3)c(=O)[nH]2)nc2ccccc12	0.6	0.48	0.6	41	44	x
COc1cccc(C(=O)OCC(=O)Nc2ccccc2N2CCOCC2)c1	0.6	x	0.5	39	51*	-0.31
CCOC(=O)c1c(NC(=O)CSc2nnc(CNc3ccc(OC)cc3)n2C)sc(C)c1C	0.7	1.1	0.2	32	77*	2.9
N#Cc1cc2c(=O)n3ccccc3nc2n(CCN2CCOCC2)c1=O	0.9	x	0.9	6	12	-0.13
c1ccc2c(c1)ncn2-c1ncnc2sc3c(c12)CCCC3	0.3	0.29	0.7	70*	32	x
CN(C)/C=N/c1nc2ccc3c(c2s1)CCCC3	0.2	0.52	0.9	81*	8	0.92
Cc1ccc(-c2nnn(CC(=O)N(Cc3ccccc3)C(C(=O)NC3CCCC3)c3ccncc3)n2)o1 (configuration not stated)	0.5	-0.55	0.4	45	55*	-0.11
Cn1c(=O)c2[nH]c(CCCC(=O)O)nc2n(Cc2ccccc2)c1=S	x	0.71	x	x	x	x
SMILES	CYP2C19 activ	DAT uptake mod	CYP2C9 activ	CYP2C19 inhib	CYP2C9 inhib	D1 allo mod
O=C(c1ccc(Cl)cc1)c1cc(-c2ccccn2)c(N2CCOCC2)s1	0.9	2.2	0.5	13	49	x
COc1ccc(NC(=O)CSc2nc3c(c(=O)n2-c2ccccc2)SCC3)c(OC)c1	1.1	x	1	-9	-3	0.59
O=C1OCCC1Sc1nc2ccccc2s1 (configuration not stated)	0.4	-0.58	1.9	62*	-88	-0.34
Clc1ccccc1CSc1nnc(-c2ccncc2)o1	0.1	-0.21	0.1	95*	90*	x
COc1ccc(OC)c(S(=O)(=O)N2CCC(C(=O)NCc3ccccc3OC)CC2)c1	0.7	-0.083	2.4*	35	-144	-0.28
CCCOc1ccc2oc(=O)c3c(c2c1)CCCN3C(=O)CN(C)Cc1ccccc1	0.4	1.1	0.1	55*	86*	-0.0071
O=C(CC1C(=O)N(c2ccc(F)cc2)C(=O)N1Cc1ccccn1)Nc1ccccc1 (configuration not stated)	0.4	-0.45	0.8	56*	19	x
O=C(c1ccc(S(=O)(=O)N2CCCC2)cc1)N1CCN(Cc2ccc3c(c2)OCO3)CC1	0.5	0.44	0.4	47	63*	0.79
O=C(NCc1ccccc1)N1CCn2c(nc3ccccc32)C1	x	0.75	x	x	x	0.61
CCN(CC)CCNC(=O)Cn1c(-c2ccccn2)nc2ccccc21	1.1	0.85	1.1	-12	-6	-1.5
COC(=O)Nc1sc2c(c1C(=O)NC1CC1)CCCCCC2	0.7	-1.1	0.8	32	21	x
Cc1cc(O)ccc1Nc1nc2ccccc2nc1Nc1ccc(O)cc1C	0.1	1.9	0	87*	96*	0.37
O=C(Nc1nnc(CC(=O)N2CCCC2)s1)c1cnccn1	x	x	x	x	x	0.18
Cc1noc(C)c1COC(=O)C1(c2cccc(F)c2)CCCC1	0.6	-0.26	0.4	37	56*	0.027
CC(C)C(OC(=O)c1ccco1)C(=O)NCc1cccs1 (configuration not stated)	0.3	-0.47	0.6	69*	35	0.31
COCCn1c(C)cc(C(=O)CSc2nnc3ccccn23)c1C	0.3	0.00057	1	71*	3	-7.3*
CCOC(=O)N1CCN(C(=O)c2nc3ccccc3s2)CC1	0.8	0.062	1	16	4	x
Cc1c(NC(=O)COc2ncnc3ccccc23)c(=O)n(-c2ccccc2)n1C	1	-0.52	1	-4	2	-1.4

Screening data deposited in PubChem BioAssay by several laboratories.
